hgDAF12 agonist = agonists of H. glycines DAF-12 nuclear receptor; HEK293 GAL4-hgDAF12 UAS-luciferase reporter, agonist luminescence; normalized to butyrate control; activation, % at 6.8 µM; hit rate 1.8% among 370,000;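 active = activation above a cutoff set at the mean of all screened compounds plus 3 SD, cut at about 10% in these data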;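 also: 0% = DMSO wells and 100% = sodium butyrate wells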
NR1D1 modulator = Rev-erb alpha (human) modulation. Rev-erbα–FITC-DNA binding, fluorescence polarization, 90 min. activity, % at 10 µM. hit rate 0.79% among 370,000. P20393;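 active = activity above about 14%, limit read from the data; passing the limit was not always enough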;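 also: 0% = DMSO wells with 35 nM protein and 100% = DMSO wells with 750 nM protein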
DAX1 inh-1 = NR0B1 (DAX1) inhibition. hit rate 0.99% among 340,000. inhibition, % at 6.75 µM. HEK293 Gal4-DAX1 luciferase reporter, luminescence;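 active = inhibition above the mean over all tested compounds plus 3 SD, cut at about 4.2% in these data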;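 also: 0% = DAX1-transfected cells with DMSO and 100% = empty-vector control cells with DMSO; inhibition shows as a rise in luminescence from relieved DAX1 repression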
Target sequence (P51843 207-470 limits assumed): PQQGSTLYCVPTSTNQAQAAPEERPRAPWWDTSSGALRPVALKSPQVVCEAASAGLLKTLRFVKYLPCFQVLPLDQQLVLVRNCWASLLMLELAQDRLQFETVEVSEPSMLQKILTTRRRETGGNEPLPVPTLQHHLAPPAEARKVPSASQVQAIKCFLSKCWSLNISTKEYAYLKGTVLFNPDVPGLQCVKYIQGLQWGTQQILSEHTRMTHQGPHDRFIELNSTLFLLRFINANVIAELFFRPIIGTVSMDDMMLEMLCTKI
ssDAF-12 act = S. stercoralis DAF-12 activation, primary screen. AID 652126. HEK293 ssDAF-12/GRIP1 lit1-tk-luc reporter, luminescence; % of 3 µM dafachronic acid response. activation, % at 6.8 µM. hit rate 1% among 370,000;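 active = activation above the mean over all tested compounds plus 3 SD, cut at about 0.9% in these data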;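 also: 0% = DMSO-only wells and 100% = 3 µM delta7-dafachronic acid wells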
DAX1 inh-2 = DAX1 (NR0B1) inhibition, primary screen | HEK293T StAR-luciferase reporter, SF-1/DAX-1 repression relief | inhibition, % at 6.8 µM | hit rate 1.1% among 370,000 | AID 652010;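 active = inhibition above the mean over all tested compounds plus 3 SD, cut at about 3.6% in these data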;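 also: 0% = DAX-1 cells with DMSO and 100% = cells lacking DAX-1 with DMSO; higher inhibition means more luminescence from relief of DAX-1 repression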
hcDAF-12 act = H. contortus DAF-12 activation, primary screen | HEK293 hcDAF-12 lit1-tk-luc reporter, luminescence; 0% DMSO, 100% Δ7-dafachronic acid | activation, % at 6.8 µM | hit rate 1.4% among 370,000 | AID 652067;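 active = activation above the mean of all tested compounds plus 3 SD, cut at about 5.5% in these data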;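 also: 100% = response to 3 µM Δ7-dafachronic acid high control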
LXR ag = counter-screen for hcDAF-12 agonists: agonists of human LXR-beta; shares compounds with hcDAF-12 act; activation, % at 6.8 µM; 3,400 tested, under 10 active; AID 743027; HEK293 Gal4-LXR tk-luc reporter, luminescence, 24 h; normalized: DMSO 0%, positive control 100%;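 active = mean percent activation of the reporter above a cutoff set as the average over tested compounds plus their standard deviation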
Target sequence (P55055 whole entry, looked up, the tested form may be a part): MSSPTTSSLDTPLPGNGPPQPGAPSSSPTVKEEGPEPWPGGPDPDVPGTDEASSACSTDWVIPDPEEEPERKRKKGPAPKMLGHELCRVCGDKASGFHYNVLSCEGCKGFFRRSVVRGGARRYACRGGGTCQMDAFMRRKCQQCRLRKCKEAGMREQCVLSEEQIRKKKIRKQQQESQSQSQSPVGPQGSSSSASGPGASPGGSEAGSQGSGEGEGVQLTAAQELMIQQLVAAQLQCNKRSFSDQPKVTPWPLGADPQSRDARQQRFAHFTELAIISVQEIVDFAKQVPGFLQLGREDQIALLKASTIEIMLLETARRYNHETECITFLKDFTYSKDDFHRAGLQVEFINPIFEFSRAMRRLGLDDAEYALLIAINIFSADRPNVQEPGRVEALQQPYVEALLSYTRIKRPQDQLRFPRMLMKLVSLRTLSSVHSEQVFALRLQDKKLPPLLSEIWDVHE
hcDAF12 ag = hcDAF-12 agonism, confirmation assay; activation, % at 6.8 µM; AID 743032; shares compounds with hcDAF-12 act; hit rate 61% among 3,400; HEK293 hcDAF-12 lit1-tk-luc reporter, luminescence; % of Δ7-dafachronic acid response;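 active = mean activation across triplicate tests above the threshold derived from the earlier primary screen, cut at about 5.5% in these data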;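 also: 0% = DMSO only wells and 100% = 3 µM Δ7-dafachronic acid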
An asterisk follows results filed as active; nt = not tested or not shown. Only some compounds are listed: those with a hit (about 4.8% of all), similar ones and a draw of the others.

SMILES	hgDAF12 agonist	NR1D1 modulator	DAX1 inh-1	ssDAF-12 act	DAX1 inh-2	hcDAF-12 act	LXR ag	hcDAF12 ag
COc1ccccc1NC(=O)NC(=O)c1ccccc1	9.0	-1.0	-0.4	0.7	0.4	11.0*	1.0	12.7*
C=CCN1C(C(=O)OC)CN(Cc2cn(CCC3OCCO3)nn2)CCS1(=O)=O (stereo not given)	0.9	0.2	nt	-1.1	1.0	-1.1	nt	nt
COc1ccc(Cl)cc1C(=O)O/N=C(\N)c1ccccn1	6.0	-0.3	3.4	0.1	1.9	7.1*	0.2	4.0
O=S1(=O)c2ccc(N3CCC[C@@H]3CO)cc2O[C@H]2CCN1C2	-2.6	-3.7	nt	-0.8	-0.3	1.9	nt	nt
Cc1nnc(-n2cccc2)s1	-2.1	-0.4	nt	-0.2	0.6	7.2*	-0.1	3.3
CCCCCCC(=O)n1ccc2ccc(-c3ccc4ccn(Cc5ccc(OC)cc5)c4c3)cc21	1.5	-2.2	nt	-1.1	-1.1	-2.4	nt	nt
COc1ccc(-c2cc(C(=O)NN=Cc3ccccc3[N+](=O)[O-])[nH]n2)cc1	3.7	2.5	nt	-1.1	-1.1	-2.4	nt	nt
COC(=O)[C@]12C[C@H](CC(=O)N3CCN(C(=O)C4CC4)CC3)C(=O)N(Cc3cccc4ccccc34)C1=C[C@H](C(C)C)O[C@@H]2C1CC1	2.5	1.5	nt	-0.7	-0.1	-2.3	nt	nt
COc1ccc(/C=N\NC(=O)CN2CCN(Cc3ccccc3)CC2)cc1OCc1ccccc1	3.0	-2.1	nt	-1.8	-3.8	-2.2	nt	nt
CC(=O)Nc1sc2c(c1-c1nc3ccccc3s1)CCN(C(C)C)CC2	-0.7	0.2	nt	1.1*	nt	13.3*	0.9	14.8*
NS(=O)(=O)c1ccc(CCNC(=O)c2ccc3ccccc3n2)cc1	6.0	-1.8	0.2	0.5	1.1	6.8*	0.2	8.5*
Cc1ccc(C(=O)Cn2c(=N)n(N)c3ccccc32)cc1	9.1	12.0	4.6*	1.6*	1.6	7.5*	0.4	4.0
O=C(CSc1nnc(-c2ccc(Cl)cc2)n1C1CCCCC1)NN=Cc1c(O)ccc2ccccc12	2.1	-6.3	nt	-0.5	-2.8	-1.4	nt	nt
O=c1c2ccccc2cnn1-c1ccc(Br)cc1	15.6*	1.4	1.6	2.1*	3.9*	11.2*	1.1	12.1*
O=C(CC(SCCO)c1ccc([N+](=O)[O-])cc1)c1ccco1 (stereo not given)	0.4	0.9	0.1	-1.8	-1.4	7.1*	0.1	1.2
COc1ccc(OC)c(NC(=O)COC(=O)/C=C/c2ccccc2Cl)c1	0.8	-1.0	-0.8	-1.5	-0.1	7.1*	-0.2	0.4
N#Cc1c(C(F)(F)F)cc(-c2ccc(Cl)c(Cl)c2)nc1SCCN1CCOCC1	nt	3.4	0.9	nt	nt	nt	nt	nt
Fc1cccc(Cc2c(-c3ccco3)nc3c4ccccc4ccn23)c1	12.7*	-6.0	nt	3.7*	3.5	6.7*	0.8	9.5*
Cc1cccc(N(C)C(=O)COc2cc(=O)n(C)c3ccccc23)c1	-1.1	-1.8	2.9	-1.1	-0.7	0.1	nt	nt
COc1ccc2c(C)cc(=O)oc2c1	-1.0	0.4	0.4	-1.2	0.0	-2.1	nt	nt
CN(/N=C/c1c[nH]c2ccccc12)c1cnn(-c2ccc(F)c(Cl)c2)c(=O)c1Cl	2.5	0.4	-0.9	0.5	0.9	7.2*	-0.4	1.4
Nc1c2ccccc2nc2ccccc12	4.5	1.6	3.2	2.6*	0.5	13.5*	1.3	25.1*
O=C(CSc1nc2cc(Cl)ccc2s1)c1ccco1	3.3	-0.7	2.3	0.1	2.5	9.7*	0.1	3.4
Cc1onc(-c2ccccc2)c1C(=O)Nc1ccc2c(c1)OCO2	0.9	4.0	-0.3	-0.9	-2.0	0.7	nt	nt
CC(NC(=O)c1c(N)[nH]c(C(=O)c2ccc(Cl)cc2)c1-c1ccc(Br)cc1)c1cccc2ccccc12 (stereo not given)	-1.2	-8.2	nt	-1.2	0.1	0.1	nt	nt
SMILES	hgDAF12 agonist	NR1D1 modulator	DAX1 inh-1	ssDAF-12 act	DAX1 inh-2	hcDAF-12 act	LXR ag	hcDAF12 ag
CCOc1[nH]n(-c2ccccc2)c(=O)c1C=Nc1ccc(C(=O)OC)cc1	2.6	5.4	0.7	-1.1	0.3	7.6*	-0.4	-0.9
O=C(Cn1cnc2ccccc2c1=O)N1CCN(Cc2ccc(F)cc2)CC1	-0.5	-1.0	nt	-0.8	-0.8	-0.4	nt	nt
CC(=NNC(=O)c1cc(C)oc1C)c1ccc(Br)s1	-1.2	-1.9	0.9	-1.4	0.1	-1.6	nt	nt
O=[N+]([O-])c1ccc(COc2ccc(CN3CCCCC3)cc2)cc1	8.3	-5.2	0.2	-0.9	1.7	1.5	nt	nt
CCCCCN1CCCCC(NC(=O)c2ccc3ccccc3c2)C1=O (stereo not given)	1.6	-0.5	nt	-1.2	0.5	-1.4	nt	nt
O=C(Nc1nccc(-c2cccs2)n1)c1cccs1	6.6	-2.4	2.6	0.5	0.3	7.1*	0.3	6.8*
COC(=O)c1[nH]c2ccccc2c1NC(=O)Oc1ccccc1	5.9	5.9	3.0	0.5	1.4	8.4*	0.2	7.4*
Cc1cccc(C(=O)NNC(=O)c2ccc(Cl)cc2)c1O	5.3	-5.1	1.5	0.5	1.8	7.1*	0.3	5.9*
CCc1noc(C)c1C(=O)N1CCN(CC(=O)OC)CC1	-3.4	7.5	nt	-1.4	0.4	0.4	nt	nt
Cc1cc(=O)oc2cc3oc(=O)cc(C)c3cc12	0.6	-0.1	0.8	-0.9	-0.8	-1.4	nt	nt
COc1ccccc1Cc1c(-c2ccccc2)nc2c3ccccc3ccn12	7.8	-0.5	nt	1.4*	1.0	6.6*	0.0	6.0*
CCOc1cc(C(=O)N/N=C/c2cn(-c3ccccc3)nc2-c2cc3ccccc3o2)cc(OCC)c1OCC	8.9	5.2	2.9	-0.2	1.9	7.9*	0.7	5.8*
c1coc(-c2nc3c4ccccc4ccn3c2Cc2ccsc2)c1	12.4*	7.2	nt	1.6*	3.2	7.4*	1.1	15.0*
CNc1ccccc(-c2ccc3ccccc3n2)c1=O	3.4	6.4	-0.1	-0.2	0.3	7.0*	1.2	7.2*
Cc1ccc(N=C2NC(=O)/C(=C/C=C/c3ccco3)S2)cc1	1.7	-15.2	0.8	-0.1	0.3	7.9*	0.2	5.6
Clc1cccc(Cc2c(-c3ccco3)nc3c4ccccc4ccn23)c1	2.0	-3.1	nt	0.0	1.4	1.8	nt	nt
COC(=O)[C@]12C[C@H](CC(=O)NCCCN3CCCC3=O)C(=O)N(Cc3ccco3)C1=C[C@H](COCc1ccccc1)O[C@@H]2C	2.9	1.0	nt	-0.7	-0.8	-2.9	nt	nt
O=c1cc(-c2ccccc2)oc2ccc(Br)cc12	6.3	-1.7	0.6	0.0	1.5	2.7	nt	nt
Cc1ccc(C2c3[nH]c4ccccc4c3C[C@H]3C(=O)N(c4ccccc4C(=O)N4CCC(C(=O)O)CC4)C(=O)N23)cc1 (stereo not given in full)	3.9	3.5	3.6	-0.1	2.7	9.6*	-0.2	2.7

Compound activity deposited in PubChem by several laboratories.
